# According to PubChem BioAssay (Tox21):
# Records with an inconclusive call do not appear. A call without a number means that no potency is given here. Active and inactive are the calls of the source. Unless noted, the call rests on the fitted dose curve; in most records, active means well fitted cell-killing curve with a large enough effect in the repeat runs; inconclusive means weak or mixed curves, or effect the other way; inactive means flat fitted curve, though single readings scatter.
# Molecular target: Estrogen receptor beta (Homo sapiens) (UniProt Q92731)
# Sequence (Q92731 whole entry, looked up): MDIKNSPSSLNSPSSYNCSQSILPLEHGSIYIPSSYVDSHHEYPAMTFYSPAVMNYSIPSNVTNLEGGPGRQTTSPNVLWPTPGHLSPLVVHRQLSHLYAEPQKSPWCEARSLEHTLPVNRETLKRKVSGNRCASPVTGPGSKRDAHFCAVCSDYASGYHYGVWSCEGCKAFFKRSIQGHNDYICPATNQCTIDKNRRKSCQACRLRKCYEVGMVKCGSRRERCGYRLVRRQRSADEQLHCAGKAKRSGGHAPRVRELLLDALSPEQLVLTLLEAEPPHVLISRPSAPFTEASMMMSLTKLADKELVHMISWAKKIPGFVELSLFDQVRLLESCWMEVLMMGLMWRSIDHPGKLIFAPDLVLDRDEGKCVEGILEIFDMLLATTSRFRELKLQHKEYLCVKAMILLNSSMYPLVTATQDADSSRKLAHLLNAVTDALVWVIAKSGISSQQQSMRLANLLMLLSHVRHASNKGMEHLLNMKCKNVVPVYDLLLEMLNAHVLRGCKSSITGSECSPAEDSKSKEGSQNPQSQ
# Assay: qHTS assay to identify small molecule antagonists of the estrogen receptor beta (ER-beta) signaling pathway (AID 1259378; active means well fitted inhibition curve with a large enough effect in the signal ratio in the repeat runs, not every such curve was filed as active; the % refers to the signal ratio)
# Settings: ER-beta-UAS-bla HEK293T, beta-lactamase FRET ratio, 16 h; series mostly up to 92.4 µM
# Summary of the method: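 ER-beta-UAS-bla HEK293T (GripTite) cells in 2% charcoal-stripped FBS medium were preincubated 6 hr at 37C, dosed with compound, then stimulated with 1 nM E2 (final) for 16 hr; beta-lactamase reporter read by B/G FRET fluorescence after 2 hr substrate loading.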
row,Compound,Potency
1,FC(F)(Cl)C(F)(Cl)Cl,inactive
2,Cc1ccc2c(Cl)cc(Cl)c(O)c2n1,inactive
3,CC(C)(O)C(=O)O,inactive
4,N#C[C@@H]1CC(F)(F)CN1C(=O)CNC1CC2CCC(C1)N2c1ncccn1 (stereo partly specified),inactive
5,O=C1C=CCCC1,inactive
6,NC(=O)c1ccccc1,inactive
7,CC(=O)CC/C=C(\C)CC/C=C(\C)CC/C=C(\C)CCC=C(C)C,inactive
8,C/C(=C(\CCO)SS/C(CCO)=C(\C)N(C=O)Cc1cnc(C)nc1N)N(C=O)Cc1cnc(C)nc1N,inactive
9,CCCCCCCCCCCCCCCCC(=O)O,inactive
10,Cc1c(-c2cccnc2)c2ccccc2n1CCCCC(=O)O,inactive
11,Clc1nc2ccccc2nc1Cl,inactive
12,CC(C)=CCC[C@H](C)CCO,inactive

# System: not listed separately
# Assay: qHTS assay to identify small molecule agonists of the androgen receptor (AR) signaling pathway in the presence of an antagonist - cell viability counter screen (AID 1259379); further: nearly all actives have a fitted effect of over 25% in size; further: potency means the concentration at half of the fitted maximal effect;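 on activity change, negative = cytotoxicity: MDA-kb2 human breast cancer cells carrying an MMTV luciferase reporter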
# Settings: MDA-kb2 viability, CellTiter-Fluor, 16 h; series mostly up to 92.4 µM
# Summary of the method: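 Each compound was tested at 15 concentrations on MDA-kb2 cells in the presence of 3.0uM nilutamide. Viability was measured by CellTiter-Fluor fluorescence after a 16 hr incubation at 37C in a CO2-free atmosphere.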
Compound,Potency,"activity change, negative = cytotoxicity"
CC(C)(C)NCC(O)COc1ccc(NC(=O)NC2CCCCC2)cc1 (stereo unspecified),inactive,
O=C(O)c1ccc2cc(O)ccc2c1,inactive,
CC(C(=O)O)c1ccc2c(c1)Cc1cccnc1O2 (stereo unspecified),inactive,
CC(O)CN (stereo unspecified),inactive,
CCCCCC1CCC(=O)O1 (stereo unspecified),inactive,
OCCc1ccncc1,inactive,
CCCCOC(=O)C(C)Oc1ccc(Oc2ccc(C(F)(F)F)cn2)cc1 (stereo unspecified),inactive,
O=Cc1ccc(Cl)c([N+](=O)[O-])c1,inactive,
CCC(CC)C(=O)O,inactive,
Nc1ccc(F)cc1F,inactive,
CCOC(OCC)OCC,inactive,
CCCC1CCCC(=O)O1 (stereo unspecified),inactive,
C=C[Si]1(C)O[Si](C)(C=C)O[Si](C)(C=C)O[Si](C)(C=C)O1 (stereo unspecified),inactive,
CCOC(C)OCC,inactive,
C=CCCC,inactive,
O=C(c1ccco1)N1CCNCC1,inactive,
COC(=O)c1cc(Cl)ccc1[N+](=O)[O-],inactive,
CC1(C)CC(=O)CC(C)(C)N1,inactive,
CCC(=O)O[C@@H]1C[C@H]2CC[C@]1(C)C2(C)C,inactive,
S=c1[nH][nH]c(=S)s1,inactive,

Compound,Potency,"activity change, negative = cytotoxicity"
CCCCCCCCCCCC(=O)OCC,inactive,
CCCCCCCCCCCCCCCCCCCl,,1.57% [at 8.39 µM] (inactive)
CCCC(=O)OCc1ccccc1,inactive,
O=C(O)c1ccccc1-n1cc(C(=O)O)c(=O)c2cc(Nc3c(F)cc(F)cc3Cl)c(Cl)cc21,inactive,
CCCCCCCCS,inactive,
CCCOC(C)=O,inactive,
C[C@@H](O)[C@H]1C(=O)N2C(C(=O)O)=C(S[C@@H]3CN[C@H](CNS(N)(=O)=O)C3)[C@H](C)[C@H]12,inactive,
FC(F)(Cl)C(F)(Cl)Cl,inactive,
Cc1ccc2c(Cl)cc(Cl)c(O)c2n1,inactive,
CC(C)(O)C(=O)O,inactive,
N#C[C@@H]1CC(F)(F)CN1C(=O)CNC1CC2CCC(C1)N2c1ncccn1 (stereo partly specified),inactive,
O=C1C=CCCC1,inactive,
NC(=O)c1ccccc1,inactive,
CC(=O)CC/C=C(\C)CC/C=C(\C)CC/C=C(\C)CCC=C(C)C,inactive,
C/C(=C(\CCO)SS/C(CCO)=C(\C)N(C=O)Cc1cnc(C)nc1N)N(C=O)Cc1cnc(C)nc1N,inactive,
CCCCCCCCCCCCCCCCC(=O)O,inactive,
Cc1c(-c2cccnc2)c2ccccc2n1CCCCC(=O)O,inactive,
Clc1nc2ccccc2nc1Cl,24.6 µM (active),
CC(C)=CCC[C@H](C)CCO,inactive,
